# Screens from PubChem.
# This is a sample that favours compounds with a hit; in the whole collection about 12% have one here.
# G9a inh – qHTS Assay for Inhibitors of Histone Lysine Methyltransferase G9a | 350,000 tested, 8.8% active | AID 504332, 2011 | Potency, µM (series often up to 102 µM), for inactives: top-dose activity, negative = inhibition, hits mostly inhibitors | Histone-lysine N-methyltransferase EHMT2 (Homo sapiens), Q96KQ7 | G9a H3K9 monomethylation, AlphaScreen, 2 h; further: on the % scale 0 is the no-effect control and ±100 the full control effect; nearly all actives have a fitted effect of over 75% in size
# Target sequence (Q96KQ7 913-1193 limits assumed): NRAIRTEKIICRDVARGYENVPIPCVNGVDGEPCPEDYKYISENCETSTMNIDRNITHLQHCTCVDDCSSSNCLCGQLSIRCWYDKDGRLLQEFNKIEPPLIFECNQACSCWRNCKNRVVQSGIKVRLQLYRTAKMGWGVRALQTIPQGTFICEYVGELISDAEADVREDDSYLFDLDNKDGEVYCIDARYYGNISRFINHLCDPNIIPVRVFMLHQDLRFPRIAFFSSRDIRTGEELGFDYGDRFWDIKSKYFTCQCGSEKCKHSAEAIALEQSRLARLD
#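 Using a bead-based AlphaScreen, monomethylated H3K9 product from 2 h room-temperature reactions (G9a 20 nM, peptide 500 nM, SAM 20 uM) was detected with 0.5 ug/mL rabbit anti-H3K9me1 antibody.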
# L3MBTL1 inh – qHTS Assay for the Inhibitors of L3MBTL1; Lethal(3)malignant brain tumor-like protein 1 (Homo sapiens), Q9Y468; AlphaScreen L3MBTL1–H3K9me1 peptide binding; Potency, µM (titrated, usually from 57.1 µM), without a hit: top-dose activity, negative = inhibition, hits mostly inhibitors; 230,000 tested, 0.66% active; AID 485360, 2010; further: on the % scale 0 is the no-effect control and ±100 the full control effect; nearly all actives have a fitted effect of over 60% in size
#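 Displacement of a biotinylated histone H3(1-15) peptide monomethylated at Lys9 (75 nM) from L3MBTL1 (50 nM) was measured by AlphaScreen after a 30 min room-temperature compound incubation; cefsulodin titration served as intraplate control.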
# BAZ2B inh – qHTS Assay for Inhibitors of BAZ2B; AlphaScreen BAZ2B-H3K14Ac peptide displacement; Potency, µM (series often up to 114 µM), for the others: at the top dose activity change, negative = inhibition, usual class: inhibitors; Bromodomain adjacent to zinc finger domain protein 2B (Homo sapiens), Q9UIF8; 360,000 tested, 4.4% active; further: on the % scale 0 is the no-effect control and ±100 the full control effect; nearly all actives have a fitted effect of over 60% in size
#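 Multi-concentration screen (max 110 uM) measuring displacement of acetylated histone H3 peptide from BAZ2B by AlphaScreen, using 50 nM protein, 50 nM peptide and 10 ug/mL streptavidin donor plus Ni-chelate acceptor beads.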
# Sfp inh – qHTS Assay for Inhibitors of Bacillus subtilis Sfp phosphopantetheinyl transferase (PPTase). Biochemical Sfp PPTase activity, qHTS. 4'-phosphopantetheinyl transferase ffp (Bacillus subtilis), Q9F4F7. AID 1490, 2009. Potency, µM, for inactives: largest response in the series, negative = inhibition, actives largely listed as inhibitors. 310,000 tested, 3.5% active;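 further: the enzyme is Sfp with the accession as filed and its product quenches rhodamine fluorescence; 0% = enzyme reaction without inhibitor and -100% = no enzyme wells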
#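 Buffer: 50 mM Hepes-Na pH 7.6, 10 mM MgCl2, 0.01% Nonidet P-40, 0.01% BSA. Enzyme 15 nM, pre-exposed to compound 15 min; substrates then added and fluorescence change tracked over 30 min.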
# JMJD2A Tudor – qHTS Assay for Inhibitors of JMJD2A-Tudor Domain; Lysine-specific demethylase 4A (Homo sapiens), O75164; AlphaScreen JMJD2A-Tudor / H3K4me3 peptide binding; Potency, µM (series often up to 114 µM), for inactives: at the top dose activity change, negative = inhibition, usual class: inhibitors; 390,000 tested, 4.4% active; further: on the % scale 0 is the no-effect control and ±100 the full control effect; nearly all actives have a fitted effect of over 50% in size
# HP1b binding inh – HTS for Inhibitors of HP1-beta Chromodomain Interactions with Methylated Histone Tails. AlphaScreen HP1-beta / biotin-H3K9me3 peptide binding. Chromobox protein homolog 1 (Homo sapiens), P83916. Potency, µM (highest dose often 114 µM), for inactives: at the top dose activity change, negative = inhibition, usual class: inhibitors. 390,000 tested, 0.56% active; further: nearly all actives have a fitted effect of over 70% in size
# Target sequence (P83916 whole entry, looked up): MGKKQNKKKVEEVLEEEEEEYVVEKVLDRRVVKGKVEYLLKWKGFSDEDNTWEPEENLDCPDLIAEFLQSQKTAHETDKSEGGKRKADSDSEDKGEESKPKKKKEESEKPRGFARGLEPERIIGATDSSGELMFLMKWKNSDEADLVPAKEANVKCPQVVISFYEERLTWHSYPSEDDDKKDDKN
#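 HP1-beta protein (50 nM final) preincubated 30 min at room temperature with biotinylated H3(1-18)K9me3 peptide (50 nM) in PBS pH 7.4, 0.01% Tween-20, then compound added for 30 min. AlphaScreen streptavidin donor/nickel chelate acceptor beads (10 ug/mL final), 30 min dark, luminescence read.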
# The depositor's hits bear a star; u = inconclusive; x = not tested or not shown; [ ] = remark or other dose. The call rests on the fitted dose curve; in most records, active means well fitted curve in the direction sought with a large enough effect; inconclusive means small, poorly fitted or top-dose-only effect, or another doubt; inactive means no such curve, though single readings can be large; an effect the other way counts as inactive or inconclusive. Potency means the concentration at half of the fitted maximal effect.
SMILES,G9a inh,L3MBTL1 inh,BAZ2B inh,Sfp inh,JMJD2A Tudor,HP1b binding inh
Cc1nc2sc(C(c3cccs3)N3CCN(C(=O)c4ccco4)CC3)c(O)n2n1 (configuration not stated),40µM*,-10%,-28%,12%,-13%,50%
CCc1ccc(CN(C(=O)Nc2cccc(Cl)c2)c2ccccn2)cc1,59%[59 µM],x,30%,x,55%,151%
COc1ccc(-n2c(-c3ccco3)n[nH]c2=S)cc1,4µM*,1%,-3%,-19%,4.5µM*,u
COc1ccc(N=C2C(=O)Nc3ccc(C)c(Br)c32)cc1,11µM*,-11%,6.3µM*,23%,u,u
O=C(O)c1cc(Br)ccc1NN=C1CCCCC1,2.8µM*,-6%,-36%,22%,-27%,-8%
Cc1cc(C)c(NS(=O)(=O)c2ccccc2)c(C)c1,x,x,x,x,-1%,15%[57 µM]
Cc1ccc(NC(=O)CCc2nc(-c3ccccc3F)no2)c(C)c1,-25%[59 µM],x,-2%,x,-18%,30%
CCOc1ccccc1NS(=O)(=O)c1c(-c2ccc(C)cc2)csc1C(=O)OC,-5%[59 µM],x,-15%,x,-25%,44%
Cc1ccccc1CNC(=O)CCSCc1cnn(-c2ccccc2)c1-n1cccc1,u,x,-24%,x,-17%,21%
O=C(CCCCn1c(=O)c2ccccc2n(Cc2cccc(F)c2)c1=O)NCc1ccc2c(c1)OCO2,-11%[59 µM],x,-4%,x,-18%,5%
O=C1c2nc3cc(-c4ccco4)[nH]n3c(=O)c2CN1Cc1ccccc1,u,u,u,20µM*,-12%,29%
O=C1C2Sc3[nH]c(=O)sc3C(c3ccccc3)C2C(=O)N1c1ccc(Cl)cc1 (configuration not stated),36%[0.501 µM],-9%,u,-10%,u,-4%
O=C(CN1CCCC1)Nc1ccc(OC(F)(F)F)cc1,x,24%,u,-21%,0.79µM*,u
CC(Sc1ccsc1[N+](=O)[O-])C(=O)NCc1ccco1 (configuration not stated),u,x,-29%,50µM*,-32%,9%
COc1ccc(CNc2ncc(-c3ccccc3)n2C)c(OC)c1OC,7.1µM*,-3%,50µM*,-29%,20µM*,u
Cc1ccc(N2CCN(C(=S)c3ccc(-c4cccc([N+](=O)[O-])c4)o3)CC2)cc1,8.9µM*,-21%,u,14µM*,u,u
O=c1c(Cc2c(F)cccc2Cl)c(O)ccn1C1CCCCCC1,-11%,-8%[11.4 µM],u,2%,-5%,46%
O=C(CSc1ccsc1[N+](=O)[O-])NCc1ccccc1,50µM*,-27%,u,2%,-33%,5%
CCc1nnc(N/N=C/c2cc(Br)c(O)cc2O)n1N,50µM*,-10%,50µM*,50µM*,79µM*,41%
